Results filed as inconclusive are left out. The source made the active and inactive calls. Unless noted, calls come from the whole dose curve; as a rule, active = well fitted curve in the direction sought with a large enough effect in the repeat runs; inconclusive = weak or mixed curves; inactive = no such curve, though single readings can be large; an effect the other way counts as inactive or inconclusive.
Assays:
[1] = molecular target: Thyrotropin receptor (Homo sapiens) (UniProt P16473); assay: qHTS assay to identify small molecule antagonists of the thyroid stimulating hormone receptor (TSHR) signaling pathway (AID 1259385; calls by dose curve; note: nearly all actives have a fitted effect of over 20% in size)
Chain of Thyrotropin receptor (Homo sapiens) (P16473 whole entry, looked up): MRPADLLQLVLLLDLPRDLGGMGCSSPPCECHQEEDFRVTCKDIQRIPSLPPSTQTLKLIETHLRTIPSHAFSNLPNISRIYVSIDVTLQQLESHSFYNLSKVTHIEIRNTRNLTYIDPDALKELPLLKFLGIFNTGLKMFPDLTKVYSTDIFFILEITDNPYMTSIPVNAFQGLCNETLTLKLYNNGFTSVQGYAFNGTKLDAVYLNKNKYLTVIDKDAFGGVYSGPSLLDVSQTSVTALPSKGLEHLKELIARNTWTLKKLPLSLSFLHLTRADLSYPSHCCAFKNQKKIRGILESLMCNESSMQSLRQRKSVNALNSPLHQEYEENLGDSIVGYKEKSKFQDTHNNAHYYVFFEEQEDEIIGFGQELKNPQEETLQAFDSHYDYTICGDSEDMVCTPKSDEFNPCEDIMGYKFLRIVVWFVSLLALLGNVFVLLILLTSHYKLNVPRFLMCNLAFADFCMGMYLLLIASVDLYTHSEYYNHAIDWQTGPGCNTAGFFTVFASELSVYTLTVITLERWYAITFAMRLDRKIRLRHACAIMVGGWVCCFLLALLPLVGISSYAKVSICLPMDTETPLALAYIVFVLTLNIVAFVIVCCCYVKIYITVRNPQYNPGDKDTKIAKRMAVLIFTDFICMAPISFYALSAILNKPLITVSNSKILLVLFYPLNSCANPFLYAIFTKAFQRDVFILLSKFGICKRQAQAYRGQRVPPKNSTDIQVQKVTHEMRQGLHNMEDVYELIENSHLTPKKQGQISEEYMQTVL
In short: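 Antagonist mode: compound-treated TSHR-expressing HEK293 cells were stimulated with 1.5 ng/mL TSH (final) in presence of Ro20-1724 for 30 min at RT. HTRF cAMP detection after 1 h; each compound tested at 15 concentrations, triplicate.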

[2] = qHTS assay to identify small molecule agonists of the estrogen receptor alpha (ER-alpha) signaling pathway in the presence of an antagonist - cell viability counter screen (AID 1259386);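 note: series mostly up to about 92 µM; cells exposed to compounds for 22 h at 37 °C before the viability read; nearly all actives have a fitted effect of over 30% in size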
In short: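 Using estrogen-depleted VM7Luc4E2 cells, the 15-concentration compound series was applied together with 10.0nM ICI-182,780 and incubated 22hr at 37C/5% CO2. Cell viability was then scored by CellTiter-Fluor.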

[3] = molecular target: Progesterone receptor (Homo sapiens) (UniProt P06401); assay: qHTS assay to identify small molecule agonists of the progesterone receptor (PR) signaling pathway (AID 1346784; calls by dose curve; note: nearly all actives have a fitted effect of over 30% in size)
Chain of Progesterone receptor (Homo sapiens) (P06401 whole entry, looked up): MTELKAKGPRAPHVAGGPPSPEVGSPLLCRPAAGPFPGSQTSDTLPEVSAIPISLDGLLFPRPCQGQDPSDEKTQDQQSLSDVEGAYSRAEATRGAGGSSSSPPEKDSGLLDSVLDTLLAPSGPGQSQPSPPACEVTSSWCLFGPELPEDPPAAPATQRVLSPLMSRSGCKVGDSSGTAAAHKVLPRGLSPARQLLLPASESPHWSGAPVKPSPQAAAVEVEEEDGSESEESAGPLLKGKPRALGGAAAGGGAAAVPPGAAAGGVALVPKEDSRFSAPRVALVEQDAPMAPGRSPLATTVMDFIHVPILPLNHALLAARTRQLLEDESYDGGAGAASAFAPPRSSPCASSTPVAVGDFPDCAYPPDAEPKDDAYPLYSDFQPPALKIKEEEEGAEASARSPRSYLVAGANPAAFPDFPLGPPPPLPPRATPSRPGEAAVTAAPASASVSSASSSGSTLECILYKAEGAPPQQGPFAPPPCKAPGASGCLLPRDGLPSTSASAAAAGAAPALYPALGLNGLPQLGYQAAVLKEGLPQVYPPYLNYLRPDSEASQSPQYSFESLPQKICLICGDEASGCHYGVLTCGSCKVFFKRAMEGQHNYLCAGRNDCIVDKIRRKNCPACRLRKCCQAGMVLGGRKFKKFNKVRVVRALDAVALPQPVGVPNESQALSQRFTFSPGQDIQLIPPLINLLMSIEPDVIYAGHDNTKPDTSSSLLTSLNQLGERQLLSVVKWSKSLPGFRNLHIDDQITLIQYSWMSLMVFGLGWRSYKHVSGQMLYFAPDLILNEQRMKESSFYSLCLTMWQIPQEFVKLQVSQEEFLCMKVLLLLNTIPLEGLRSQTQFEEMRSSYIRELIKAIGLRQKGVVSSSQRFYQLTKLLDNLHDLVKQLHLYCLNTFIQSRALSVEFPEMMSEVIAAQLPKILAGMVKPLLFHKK
In short: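 Seed PR-UAS-bla HEK 293T cells (2% charcoal-stripped FBS), incubate 6 hr at 37C; add compounds in DMSO, 16 hr at 37C; add LiveBLAzer B/G substrate, 2 hr RT; read fluorescence intensity.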

[4] = molecular target: Progesterone receptor (Homo sapiens) (UniProt P06401); assay: qHTS assay to identify small molecule antagonists of the progesterone receptor (PR) signaling pathway (AID 1346795; active = well fitted inhibition curve with a large enough effect in the signal ratio in the repeat runs, not every such curve was filed as active; the % refers to the signal ratio)
In short: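 Screening used a GripTite HEK293T line with PR-responsive UAS-beta-lactamase. Cells were challenged with compound in the presence of 1 nM R5020 final for 16 hr at 37C; B/G FRET substrate, 2 hr room temperature, fluorescence.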

[5] = qHTS assay to identify small molecule antagonists of the progesterone receptor (PR) signaling pathway - cell viability counter screen (AID 1346798); note: series mostly up to about 92 µM; nearly all actives have a fitted effect of over 50% in size
In short: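 Measures cytotoxicity in parallel with the PR antagonist reporter read: HEK293T PR-UAS-bla cells get compound and R5020 for 16 hr, and remaining viable cells are quantified by CellTiter-Glo luminescence.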

[6] = qHTS assay to identify small molecule agonists of the progesterone receptor (PR) signaling pathway - cell viability counter screen (AID 1346799; calls by dose curve; note: nearly all actives have a fitted effect of over 45% in size)
In short: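 Using the same plates as the PR reporter screen, HEK293T PR-UAS-bla cells received compounds for 16 hr at 37C and were then lysed with CellTiter-Glo; luminescence was read 30 min later at room temperature.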

[7] = qHTS assay to identify small molecule agonists of the TGF-beta/Smad signaling pathway - cell viability counter screen (AID 1346829); note: top concentration of the series differs between compounds; nearly all actives have a fitted effect of over 45% in size
In short: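 HEK 293T SBE-bla line, 5 hr compound exposure at 37 C, multiplexed CellTiter-Glo viability read by luminescence.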

[8] = qHTS assay to identify small molecule agonists of the TGF-beta/Smad signaling pathway (AID 1346859; active = well fitted activation curve with a large enough effect in the signal ratio in the repeat runs, not every such curve was filed as active; the % refers to the signal ratio; note: series mostly up to about 77 µM)
In short: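 Beta-lactamase reporter activity downstream of Smad binding elements was measured in stably transfected HEK 293T cells; compounds were incubated for 5 hr, substrate for 2 hr at room temperature.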

[9] = molecular target: Thyrotropin-releasing hormone receptor (Homo sapiens) (UniProt P34981); assay: qHTS assay to identify small molecule antagonists of the thyrotropin-releasing hormone receptor (TRHR) signaling pathway (AID 1346877; active = well fitted inhibition curve with a large enough effect in the repeat runs, not every such curve was filed as active; note: series mostly up to about 51 µM)
Chain of Thyrotropin-releasing hormone receptor (Homo sapiens) (P34981 whole entry, looked up): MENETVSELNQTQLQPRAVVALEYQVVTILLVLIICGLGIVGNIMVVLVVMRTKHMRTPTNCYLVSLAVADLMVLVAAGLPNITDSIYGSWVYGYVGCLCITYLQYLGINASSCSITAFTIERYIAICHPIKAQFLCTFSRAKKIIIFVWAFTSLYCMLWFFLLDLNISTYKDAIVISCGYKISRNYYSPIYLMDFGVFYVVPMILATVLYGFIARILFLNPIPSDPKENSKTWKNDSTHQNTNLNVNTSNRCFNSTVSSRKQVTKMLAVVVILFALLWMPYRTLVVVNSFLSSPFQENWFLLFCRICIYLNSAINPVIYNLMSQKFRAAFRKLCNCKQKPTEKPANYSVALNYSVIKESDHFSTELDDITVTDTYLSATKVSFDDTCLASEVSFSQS
In short: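 Calcium signal in dye-loaded TRHR/HEK293 cells; compounds added 5 min before TRH (1 nM final); fluorescence monitored 3 min at 1 s steps.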

[10] = molecular target: Thyrotropin-releasing hormone receptor (Homo sapiens) (UniProt P34981); assay: qHTS assay to identify small molecule agonists of the thyrotropin-releasing hormone receptor (TRHR) signaling pathway (AID 1346891; calls by dose curve;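 note: HEK293 cells expressing TRHR with calcium dye readout; series mostly up to about 58 µM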)
In short: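 Overnight-plated (18 h, 37 °C, 5% CO2) TRHR-Hek293 cells; 2 h calcium dye at 37 °C; compound in DMSO; 3-min kinetic fluorescence read.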

[11] = Caspase-3/7 induction in HepG2 cells by small molecules, qHTS assay (AID 1346978); note: nearly all actives have a fitted effect of over 15% in size
In short: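 Caspase-3/7 induction was measured by Caspase-Glo 3/7 luminescence (30 min, room temperature) after a 17 hr compound exposure of wild-type HepG2 cells seeded at 2,000 per well and pre-incubated 5 hr.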

[12] = Caspase-3/7 induction in CHO-K1 cells by small molecules, qHTS cell viability counter screen (AID 1346979); note: nearly all actives have a fitted effect of over 35% in size
In short: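 Multiplexed with Caspase-Glo 3/7 in CHO-K1 cells, this counter screen added CellTiter-Fluor after 16hr of compound exposure and recorded fluorescence 1hr later.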

[13] = Caspase-3/7 induction in CHO-K1 cells by small molecules, qHTS assay (AID 1346980); note: nearly all actives have a fitted effect of over 15% in size
In short: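 Luminescent Caspase-Glo 3/7 read (30min, room temperature) quantified apoptosis induction. Cells were wild-type CHO-K1, treated with compound for 17hr at 37 C and 5% CO2.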

[14] = Caspase-3/7 induction in HepG2 cells by small molecules, qHTS cell viability counter screen (AID 1346981); note: series mostly up to about 92 µM; nearly all actives have a fitted effect of over 30% in size
In short: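 After a 5-hr attachment period at 37 C and 5% CO2, wild-type HepG2 cells received compounds in DMSO. Sixteen hours later CellTiter-Fluor was dispensed and the fluorescent signal quantified after a further hour.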

[15] = molecular target: Nuclear receptor subfamily 1 group I member 2 (Homo sapiens) (UniProt O75469); assay: Human pregnane X receptor (PXR) small molecule agonists, qHTS assay (AID 1346982); note: nearly all actives have a fitted effect of over 35% in size
Chain of Nuclear receptor subfamily 1 group I member 2 (Homo sapiens) (O75469 whole entry, looked up): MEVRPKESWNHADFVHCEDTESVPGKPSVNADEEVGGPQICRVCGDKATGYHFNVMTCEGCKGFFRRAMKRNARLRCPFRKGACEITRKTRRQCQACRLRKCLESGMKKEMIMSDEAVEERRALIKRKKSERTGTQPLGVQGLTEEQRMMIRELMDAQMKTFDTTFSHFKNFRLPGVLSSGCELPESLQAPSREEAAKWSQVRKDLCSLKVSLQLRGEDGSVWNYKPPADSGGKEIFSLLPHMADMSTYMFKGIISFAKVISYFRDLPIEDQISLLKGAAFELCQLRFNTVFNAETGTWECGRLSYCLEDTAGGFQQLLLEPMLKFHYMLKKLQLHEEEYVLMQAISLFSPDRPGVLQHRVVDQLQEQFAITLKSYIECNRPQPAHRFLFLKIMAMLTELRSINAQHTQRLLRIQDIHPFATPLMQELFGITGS
In short: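 Tox21 qHTS; PXR-Luc HepG2; compounds pinned from DMSO; 24 hr, 37 C; ONE-Glo luciferase detection, 30 min room temperature.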

[16] = qHTS assay to identify small molecule antagonists of the TGF-beta/Smad signaling pathway - cell viability counter screen (AID 1346824); note: nearly all actives have a fitted effect of over 50% in size
In short: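 Cytotoxicity counter-screen run in the same wells as the beta-lactamase Smad reporter read: CellTiter-Glo luminescence after 30 min at room temperature. HEK 293T SBE-bla cells had 5 hr compound exposure at 37 C with TGF-beta1 (0.25 ng/mL stock).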

[17] = molecular target: Nuclear receptor subfamily 1 group I member 2 (Homo sapiens) (UniProt O75469); assay: CYP3A4 induction through human pregnane X receptor (PXR) by small molecules, qHTS assay (AID 1346984); note: nearly all actives have a fitted effect of over 40% in size
In short: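 Cells (DPX-2; HepG2 with PXR element plus CYP3A4-promoter luciferase) settled 5hr, then were treated 24hr at 37C. A 3hr, 3uM-final Luciferin-IPA step preceded luminescence measurement with One-Glo.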

[18] = molecular target: Nuclear receptor subfamily 1 group I member 2 (Homo sapiens) (UniProt O75469); assay: Human pregnane X receptor (PXR) activation by small molecules, qHTS assay (AID 1346985); note: nearly all actives have a fitted effect of over 40% in size
In short: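 DPX-2 cells (HepG2 co-transfected with a PXR response element and a CYP3A4-promoter luciferase construct) were seeded at 2,000 per well, rested 5 hr at 37C, then exposed to DMSO-dissolved compounds for 24 hr. Activation was read as luciferase luminescence.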

[19] = Human pregnane X receptor (PXR) small molecule agonists, qHTS cell viability counter screen (AID 1346977); note: nearly all actives have a fitted effect of over 50% in size
In short: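 After a 5hr pre-incubation, PXR-Luc HepG2 cells received compounds plus positive control in DMSO and were kept 24hr at 37C. Cell viability was quantified by fluorescence from CellTiter-Fluor added for the final hour.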

Measured: Potency

CC(CO)c1ccccc1 (configuration not stated)
not listed: [16] | [17] | [18] | [19]
inactive: all other assays above

O=C(NCCN1CCOCC1)c1ccc(Cl)cc1
not listed: [9] | [10] | [11] | [19]
inactive: all other assays above

COc1ccc(Br)c(C)c1
not listed: [7] | [12] | [17] | [18]
inactive: all other assays above

CN(C)C(=O)CNC(=O)Cc1ccccc1
not listed: [7] | [9] | [10] | [13] | [17] | [18]
inactive: all other assays above

Cc1ccc2ccc(Cl)cc2n1
not listed: [9] | [10] | [15] | [17] | [18]
inactive: all other assays above

O=C(CCNNC(=O)c1ccncc1)NCc1ccccc1
not listed: [7] | [12] | [17] | [18]
inactive: all other assays above

O=C(CS(=O)Cc1ccco1)NC/C=C\COc1cc(CN2CCCCC2)ccn1 (configuration not stated)
not listed: [9] | [11] | [12]
inactive: all other assays above

CCCCCCCCCC(C)=O
not listed: [7] | [17] | [18]
inactive: all other assays above

CC(C)=O
not listed: [7] | [15] | [17] | [18]
inactive: all other assays above

COCCc1ccc(OCC2CO2)cc1 (configuration not stated)
not listed: [9] | [11] | [17] | [18]
inactive: all other assays above

CC(=O)NCCCCCC(=O)O
not listed: [7] | [9] | [11]
inactive: all other assays above

CCOC(=O)/C=C/c1ccccc1
not listed: [9] | [11] | [17] | [18]
inactive: all other assays above

Oc1ccccc1-c1nnco1
not listed: [11] | [16] | [17] | [18]
inactive: all other assays above

CN(C)CCOCCO
not listed: [7] | [9] | [13] | [16] | [17] | [18]
inactive: all other assays above

BrCCCCCBr
not listed: [11] | [16] | [17] | [18]
inactive: all other assays above

O=C(O)Cc1cn(-c2ccccc2)nc1-c1ccc(Cl)cc1
not listed: [7] | [8] | [12]
inactive: all other assays above

CNC(=O)[C@H]1O[C@@H](n2cnc3c(NCc4cc(Cl)ccc4OCc4cc(C)no4)ncnc32)[C@H](O)[C@@H]1N
not listed: [7] | [9] | [13] | [16] | [17] | [18]
inactive: all other assays above

From PubChem BioAssay (Tox21)
